Measurements reported in PubChem BioAssay (NCI).
This is part of a sample that, as a whole, favours compounds with a hit. Of some 83,000 tested, about 20% had one in any assay.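 Growth was measured after 48 h exposure to one concentration of compound in 96-well plates. Values under 10 count as active.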 The source made the active and inactive calls.

Tests used:
Test in all cases: NCI-60 one-dose screen, 48 h (100 = growth as untreated, 0 = no growth, -100 = all killed)
Conditions in all cases: 10 µM unless noted
[1] = tested on: NCI-H23 lung
[2] = tested on: NCI-H226 lung
[3] = tested on: NCI-H322M lung
[4] = tested on: HOP-62 NSCLC
[5] = tested on: NCI-H460 lung
[6] = tested on: HOP-92 NSCLC
[7] = tested on: NCI-H522 lung
[8] = tested on: A549/ATCC NSCLC
[9] = tested on: 786-0 renal

Measured: growth

C=CCN(/C=C1/C(=O)O[C@H](COC)[C@@]2(C)C1=C(O)C(=O)C1=C2[C@H](OC(C)=O)C[C@]2(C)C(=O)CC[C@@H]12)CC=C
inactive: [1] 36.7% | [2] 24% | [4] 16.5% | [5] 11.2% | [7] 13.5%
active: [3] -15.1% | [6] -3.58% | [8] 4.59% | [9] 4.54%

N[C@@H]1CCCN(c2c(/C=C3\SC(=O)NC3=O)cccc2-c2ccccc2)C1
inactive: [1] 66% | [2] 59.1% | [3] 64.3% | [5] 75.9% | [6] 27.9% | [7] 49.7% | [8] 52.6% | [9] 82.8%
active: [4] 1.79%

CC[C@@H]1C(=O)N(C)c2cnc(Nc3ccc(C(=O)NC4CCC(N5CCN(CC6CC6)CC5)CC4)cc3OC)nc2N1C(C)C (some centres not stated)
inactive: [2] 49.7% | [3] 23.3% | [6] 20.7%
active: [1] -1.19% | [4] -29.7% | [5] 1.14% | [7] -52.8% | [8] -6.16% | [9] -80.2%

C/C(=C(/c1ccc(Cl)cc1)c1ccc(OCCN2CCCC2)cc1)c1ccccc1
inactive: [1] 71.2% | [2] 83.3% | [3] 82.5% | [4] 90% | [5] 41.5% | [6] 84.2% | [7] 58.9% | [8] 66.7% | [9] 75.2%

Cc1cc([C@@H](C)Nc2ccccc2C(=O)O)c2nc(N3CCOCC3)cc(=O)n2c1
inactive: [1] 54.8% | [2] 55.4% | [3] 39.9% | [4] 37.5% | [5] 22.6% | [6] 13.7% | [7] 42.3% | [8] 32% | [9] 18.6%

O=C(NC1CCNCC1)c1[nH]ncc1NC(=O)c1c(Cl)cccc1Cl
active: [1] -12.1% | [2] 0.903% | [3] 5.64% | [4] -18.5% | [5] 8.4% | [6] -6.06% | [7] -23% | [8] 8.09% | [9] 2.33%

CC(N)C(Cc1ccc(Cl)cc1)c1ccc(Cl)cc1 (configuration not stated)
active: [7] -18.1%
inactive: [1] 92.8% | [2] 88.2% | [3] 83.4% | [4] 56% | [5] 66% | [6] 21.5% | [8] 42.1% | [9] 57.1%

CC(=O)C1CC(C)CCC1C(C)C (configuration not stated)
inactive: [1] 78.7% | [2] 105% | [3] 102% | [4] 107% | [5] 98.4% | [6] 47.4% | [7] 82.8% | [8] 106% | [9] 105%

CC(C)Nc1cc(-c2c[nH]c(C(=O)N[C@H](CO)c3cccc(Cl)c3)c2)c(Cl)cn1
inactive: [1] 19.9% | [2] 38% | [3] 17.5% | [4] 28.6% | [5] 25.2% | [7] 22.2% | [8] 14.8% | [9] 42.4%
active: [6] -18.5%

C/C(=N\NC(=O)Cn1c(-c2ccc(S(C)(=O)=O)cc2)nc2ccccc21)c1ccc(Cl)cc1
inactive: [1] 86.9% | [2] 83.4% | [3] 94.8% | [4] 88.6% | [5] 97.3% | [6] 98.3% | [7] 75.5% | [8] 77.6% | [9] 102%

Nc1ncnc2c1ccn2-c1cccc(NC(=O)c2ccc(N3CCOCC3)c(C(F)(F)F)c2)c1
inactive: [1] 49.8% | [2] 60% | [3] 80.6% | [4] 71.3% | [5] 28.8% | [6] 20.5% | [7] 18.7% | [8] 28.1% | [9] 86.4%

O=C(N/N=C/c1ccc(Cl)cc1)c1cc(-c2cc3ccccc3o2)nn1-c1ccccc1
inactive: [1] 92% | [2] 91.3% | [3] 96.7% | [4] 97.3% | [5] 106% | [7] 77.9% | [8] 97.9% | [9] 95.1%
active: [6] -16.5%

C[C@@H](Oc1cc(-n2cnc3ccc(CN4CCN(C)CC4)cc32)sc1C(N)=O)c1ccccc1C(F)(F)F
inactive: [1] 32.9% | [2] 69.3% | [3] 63.8% | [6] 21.7%
active: [4] 4.73% | [5] 8.47% | [7] -13.5% | [8] 0.209% | [9] 6.39%
